Experimental data as given in PubChem BioAssay AID1211 (NMMLSC, 2008).
Active and inactive are the calls of the source. The rule behind the calls is not given here.

Molecular target: Estrogen receptor (Homo sapiens) (UniProt P03372)
Assay: ERalpha ligand binders by competition, primary screen, cell-based, Cos7 ERalpha-GFP, flow cytometry (AID 1211);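 note: 0% = DMSO vehicle wells and 100% = no E2-Alexa633 signal left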
Conditions: fluorescent ligand competition, stronger effect = higher value

Chain of Estrogen receptor (Homo sapiens) (P03372 whole entry, looked up): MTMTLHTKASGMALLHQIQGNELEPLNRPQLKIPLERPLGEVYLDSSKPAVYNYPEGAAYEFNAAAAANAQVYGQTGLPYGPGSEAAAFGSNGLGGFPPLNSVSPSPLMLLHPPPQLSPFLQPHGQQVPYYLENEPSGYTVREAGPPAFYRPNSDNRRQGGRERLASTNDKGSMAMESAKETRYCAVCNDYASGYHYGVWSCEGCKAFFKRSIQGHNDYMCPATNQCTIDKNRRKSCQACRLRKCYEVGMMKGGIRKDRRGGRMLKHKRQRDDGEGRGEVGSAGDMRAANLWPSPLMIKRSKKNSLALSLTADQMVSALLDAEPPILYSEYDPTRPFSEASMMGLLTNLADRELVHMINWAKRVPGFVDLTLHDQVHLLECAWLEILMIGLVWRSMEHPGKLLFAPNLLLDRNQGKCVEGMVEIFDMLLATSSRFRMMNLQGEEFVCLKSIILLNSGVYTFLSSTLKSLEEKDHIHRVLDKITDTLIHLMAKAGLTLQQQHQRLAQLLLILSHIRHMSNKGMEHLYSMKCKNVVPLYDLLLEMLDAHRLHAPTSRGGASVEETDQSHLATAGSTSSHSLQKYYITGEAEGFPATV

SMILES	inhibition of ligand binding (at 10 µM)	inhibition of ligand binding (binding inhibition, at 0.1 µM)
CCOC(=O)c1c(C)[nH]c(C)c1C(=O)CSc1nnc(-c2cc(OC)c(OC)c(OC)c2)o1	57% (inactive)	38%
CCOC(=O)c1c(C)oc2c1c(C=NC1CCS(=O)(=O)C1)c(O)c1ccccc12 (stereo not given)	29% (inactive)	43%
Cc1noc(C)c1COc1ccc(C(=O)OCC(=O)N2c3ccccc3NC(=O)C2(C)C)cc1	59% (inactive)	16%
Cc1ccsc1/C=C(\C(=O)c1ccc(OC(C)C)cc1)c1nc2ccccc2o1	12% (inactive)	40%
Cc1cc(C)cc(OCC(=O)Nc2ccc(N3CCCC3)cc2)c1	80% (active)	17%
CCCC1=NN2C(=N)/C(=C\c3ccc(SCc4ccco4)o3)C(=O)N=C2S1	14% (inactive)	26%
Oc1ccccc1C1=Nc2ccccc2N=C(c2cccs2)C1	1% (inactive)	54%
Cc1ccc(C(=O)NCC(=O)OCC(=O)c2c(N)n(C)c(=O)n(C)c2=O)s1	14% (inactive)	5%
Cc1ccc(S(=O)(=O)N2CCCCC2)cc1C(=O)Nc1ncn[nH]1	21% (inactive)	7%
CC(=O)c1ccc2c(c1)C1C=CCC1C(C(=O)O)N2 (stereo not given)	42% (inactive)	39%
Nc1ccc(-c2nc3ccc([N+](=O)[O-])cc3[nH]2)cc1	36% (active)	82%
CSC1=N/C(=C\c2ccc(Br)o2)C(=O)S1	12% (inactive)	13%
Nc1ccc2nc(-c3cccs3)[nH]c2c1	10% (inactive)	49%
C/C(N)=C(/C#N)C(=O)CSc1nnc(Nc2cccc(C)c2C)s1	32% (inactive)	16%
COc1nc(-c2ccc(Cl)cc2)ccc1-c1noc(-c2ccco2)n1	57% (inactive)	14%
COC(=O)c1c(NC(=O)Cc2cccs2)sc2c1CCCC2	57% (active)	70%
CN1CCc2cccc3c2[C@@H]1Cc1ccc(O)c(O)c1-3	42% (inactive)	6%
CC(=O)Nc1ccc(OC(=O)CC2SC(=O)NC2=O)cc1 (stereo not given)	51% (inactive)	60%
Cc1ccc(S(=O)(=O)Cc2ccc(C(=O)N3CCN(Cc4ccccc4)CC3)o2)cc1	25% (inactive)	9%
COc1ccc(NC(=O)c2ccco2)cc1N	2% (inactive)	3%
Cc1ccc(C2=Nc3ccccc3N=C(c3ccco3)C2)c(O)c1	2% (inactive)	26%
CN1C(=O)CC(C(=O)O)SC1=Nc1cc(Cl)c(O)c(Cl)c1 (stereo not given)	17% (inactive)	51%

SMILES	inhibition of ligand binding (at 10 µM)	inhibition of ligand binding (binding inhibition, at 0.1 µM)
O=C(Nc1cnn(C23CC4CC(CC(C4)C2)C3)c1)c1cnn2c(C(F)(F)F)cc(-c3ccco3)nc12	48% (inactive)	25%
NC(=O)c1ccsc1NC(=O)COC(=O)Cc1ccsc1	37% (inactive)	29%
O=S(=O)(/N=C(/Sc1ccccc1)c1ccccc1)c1ccccc1	0% (inactive)	24%
Cn1c(-c2ccc(N)cc2)nc2ccccc21	23% (inactive)	15%
CCN(c1ccccc1)S(=O)(=O)c1cc(C(=O)O)ccc1C	7% (inactive)	20%
CN(C)S(=O)(=O)N(CC(=O)N(Cc1ccccc1)Cc1ccccc1)c1ccccc1	23% (inactive)	24%
CCOC(=O)Cc1cc(=O)n2[nH]c(-c3ccc(C)cc3)cc2n1	0% (inactive)	25%
Cc1oc2c(C)c(O)ccc2c(=O)c1-c1ccc2ccccc2n1	20% (active)	70%
O=C(Nc1sc2c(c1C(=O)O)CCC2)c1ccccc1	15% (inactive)	61%
O=C(CSc1nc(C2CCCCC2)n(-c2ccccc2)n1)NCC(F)(F)F	41% (inactive)	46%
O=C(Nc1ccc2oc(-c3ccc4ccccc4c3)nc2c1)c1cccs1	32% (inactive)	51%
O=C(/C=C/c1ccc(O)cc1)c1ccc(O)cc1O	62% (inactive)	18%
O=S(=O)(NCC(O)COCc1ccco1)c1cccs1 (stereo not given)	7% (inactive)	4%
O=C(Cn1ncc2c(=O)oc3ccccc3c21)Nc1nc2ccccc2s1	7% (inactive)	22%
O=C1C2C3C=CC(C3)C2C(=O)N1c1cccc2cccnc12 (stereo not given)	4% (inactive)	57%
COc1ccc(C(Nc2ccccn2)c2oc(CO)cc(=O)c2O)cc1 (stereo not given)	32% (inactive)	22%
CCN(CC)CCCNC(=O)c1nn(-c2ccccc2OC)c(=O)c2ccccc12	39% (inactive)	62%
O=C1/C(=C\c2ccco2)SC(=S)N1c1ccc(O)cc1	61% (inactive)	31%
CNc1nnc(-c2cc3cc(Cl)ccc3oc2=O)s1	29% (inactive)	58%
Cc1ccc(C)c(/C(O)=C2/C(=O)C(=O)N(CCN3CCOCC3)C2c2ccco2)c1 (stereo not given)	0% (inactive)	52%
Oc1ccc(-c2cn3cc(C(F)(F)F)ccc3n2)cc1	29% (inactive)	7%
COc1cc(C2CC(=O)c3c(ccc4ccccc34)N2)ccc1O (stereo not given)	0% (inactive)	12%

SMILES	inhibition of ligand binding (at 10 µM)	inhibition of ligand binding (binding inhibition, at 0.1 µM)
O=S(=O)(NCc1csc(-c2cccnc2)n1)c1ccc(Cl)s1	45% (inactive)	6%
COc1cc2c(cc1O)CC[n+]1cc3c(OC)c(OC)ccc3cc1-2	46% (inactive)	9%
CCOC(=O)C1=C(O)/C(=C\c2ccc(CNC(=O)C(=O)Nc3ccccc3)o2)N=C1C	24% (inactive)	19%
CC(O)C1CCC2C3CC[C@H]4CC(O)CCC4(C)C3CC3(OCCO3)C12C (stereo not given in full)	33% (inactive)	1%
O=C(CSc1nc2ccccc2c(=O)[nH]1)c1ccc(O)c(O)c1	14% (inactive)	5%
O=C1c2ccccc2C(=O)N1/N=C/c1ccc(O)c(O)c1	32% (inactive)	23%
CC1(C)CCCN(C(=O)c2coc(=O)c(Br)c2)C1	33% (inactive)	25%
CS(=O)(=O)c1ccc2nc(NC(=O)CCC(=O)c3cccs3)sc2c1	33% (inactive)	14%
O=C(O)C1OC(Oc2c(-c3ccc(O)c(O)c3)oc3cc(O)cc(O)c3c2=O)C(O)C(O)C1O (stereo not given)	0% (inactive)	62%
O=Cc1ccc2oc3nc4n(c(=O)c3c(=O)c2c1)CCCS4	40% (inactive)	15%
Cc1cccc(N2CCN(C(=O)c3cc4c(=O)n(C)c5ccccc5c4n3C)CC2)c1C	55% (inactive)	11%
COc1ccc2nc3oc(C(=O)N4CCN(c5cccc(C(F)(F)F)c5)CC4)cc3cc2c1	45% (inactive)	19%
O=C(COC(=O)c1ccccc1Oc1ccccc1)NCc1ccco1	13% (inactive)	53%
COc1ccc2c(c1)C1C=CCC1C(c1cc3c(cc1Br)OCO3)N2 (stereo not given)	0% (inactive)	10%
Cc1nn(-c2ccccc2)c(Cl)c1/C=N/Nc1ccc(S(=O)(=O)Nc2ccccc2C(=O)O)cc1[N+](=O)[O-]	38% (inactive)	12%
O=C(COC(=O)CN1C(=O)c2ccccc2C1=O)Nc1ncc(Cl)cc1Cl	7% (inactive)	14%
CCCc1cc(-n2ccnc2)n2c(nc3ccccc32)c1C#N	14% (inactive)	50%
CCOc1cccc2cc(-c3nnc(NCc4ccco4)s3)c(=O)oc12	47% (inactive)	61%
CCOC(=O)c1sc(NC(=O)c2ccc3ncsc3c2)nc1C	33% (inactive)	36%
NS(=O)(=O)c1ccc2c(c1)C1C=CCC1C(C1CC=CCC1)N2 (stereo not given)	69% (active)	17%
CCOc1cc(C2CC(=O)c3c(ccc4ccccc34)N2)ccc1O (stereo not given)	32% (inactive)	23%
Cc1cc(N)ccc1N=Nc1c(C)n(C)n(-c2ccccc2)c1=O	44% (inactive)	3%

SMILES	inhibition of ligand binding (at 10 µM)	inhibition of ligand binding (binding inhibition, at 0.1 µM)
O=C(O)c1ccc(Cl)c2c1C1C=CCC1C(c1ccccn1)N2 (stereo not given)	43% (inactive)	10%
Cc1nnc(SCC(=O)NC(=O)NCc2ccco2)n1Cc1ccccc1	8% (inactive)	12%
C=CCn1c(=O)c(C#N)cc2c(=O)n3ccccc3nc21	38% (inactive)	42%
C/C(=N\Nc1ccc([N+](=O)[O-])cc1)c1cccc(N)c1	4% (inactive)	35%
Nc1ccc(-c2nc3ccc(C(=O)O)cc3s2)cc1	0% (inactive)	42%
C[C@]12CC[C@@H]3c4ccc(O)cc4[C@@H](O)C[C@H]3[C@@H]1CC[C@@H]2O	64% (active)	78%
COc1ccc(/C=N/NC(=O)c2nc(-c3ccccc3)cc(-c3ccccc3)n2)cc1O	56% (active)	97%
Cc1nc2ccccc2c(=O)n1/N=C/c1c(O)ccc2oc3c(c12)CCCC3	48% (inactive)	52%
COc1ccc(N2C(=O)c3ccccc3NC2c2ccc(OC)c(CSc3ccccn3)c2)cc1 (stereo not given)	40% (inactive)	19%
CCOc1ccc(C2C3=C(Nc4nc(N)[nH]c(=O)c42)c2ccccc2C3=O)cc1 (stereo not given)	50% (inactive)	26%
O=c1oc2ccccc2cc1-c1ccc(O)cc1	60% (inactive)	24%
COc1ccc(C2Nc3ccccc3C(=O)N2c2ccc(C)cc2)cc1COc1ccccn1 (stereo not given)	27% (inactive)	11%
Nc1nc2c(s1)CCc1c-2cnn1-c1ccccc1	13% (inactive)	21%
O=C1NC(c2ccc(Br)cc2)Nc2sc3c(c21)CCC3 (stereo not given)	29% (active)	69%
Oc1cccc(-c2nc3ccc4ccccc4c3c3c2CCC3)c1	33% (inactive)	21%
COc1ccc(-c2nnc(-c3cc4c(ccc5ccccc54)oc3=O)o2)cc1	58% (inactive)	35%
Oc1ccc(-c2nc(-c3ccc(O)c(O)c3)cs2)cc1	68% (active)	39%
Cc1ccc2nc(/C(C#N)=C\c3ccc(N4CCCCC4)c([N+](=O)[O-])c3)[nH]c2c1	55% (inactive)	25%
COc1cc(C(Nc2ccccn2)c2ccc3ccc(C)nc3c2O)cc(OC)c1O (stereo not given)	54% (inactive)	16%
